Where “and” joins values, the source holds several entries; their conditions need not be identical. Equal entries are not always repeated. Hit rate of the full screen: of about 410,000 compounds, about 5,000 (1.2%) were called active. Roughly 13% stayed inconclusive and do not appear here. Calls come from the whole dose curve; as a rule, active = well fitted inhibition curve with a large enough effect; inconclusive = small, poorly fitted or top-dose-only effect; inactive = no such curve, though single readings can be large or run the other way. The entries come from a sample that favours actives as a whole. Entries that show only a call come without a potency.

Here are results for 114 compounds from PubChem BioAssay AID588855 (National Center for Advancing Translational Sciences (NCATS), 2011).
Potency is the fitted concentration of half-maximal effect.

The nature of the test: qHTS for Inhibitors of TGF-b. Note: nearly all actives have a fitted effect of over 65% in size. As to conditions: HepG2 CAGA-GFP TGF-b/SMAD3 reporter, GFP fluorescence, 18 h, TGF-beta stimulated, 500 pg/mL final; series mostly up to 46.1 µM. The method, boiled down:
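First, reporter cells (HEPG2 CAGA-GFP) rested 2 h at 37 degrees C. Next, compounds were pinned in and TGF-beta added to 500 pg/mL final. After 18 h, GFP was imaged per cell and summed per well.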
Consider `CCOC(=O)c1cc(OC(=O)c2ccccc2Cl)n(-c2ccccc2)n1`, for which the Potency entry is “inactive”.
The same measure for `COC(=O)c1ccc(NC(=O)CSc2n[nH]c(-c3ccccc3)n2)cc1`: “inactive”.
The same measure for `Cc1ccc(-c2nnc(Nc3cccc(Br)c3)c3ccccc23)cc1S(=O)(=O)NCC1CCCO1` (centres undefined): “inactive”; for `Cc1ccc(NC(=O)C(=O)NCC(c2cccnc2)N2CCOCC2)cc1` (centres undefined): “inactive”; for `COc1ccccc1C(=O)Nc1ccc(Nc2ccccc2)cc1`: “inactive”.
The same measure for `Cc1ccc2cccc([N+](=O)[O-])c2n1`: “inactive”.
As for `Cc1ccc(NC(=O)C(Cc2ccccc2)NS(=O)(=O)c2ccc3c(c2)oc(=O)n3C)cc1C` (centres undefined), the Potency result was “inactive”.
The same measure for `CN(C)C1=C2C=CC=CC2/C(=C2/C=Cc3ccccc32)C=C1` (centres undefined): “inactive”; for `O=C(/C=C/Nc1ccccc1)c1cnc(-c2ccccc2)s1`: “inactive”; for `O=C(c1ccccc1F)N1CCC(c2nc3c(nnn3Cc3cccc(F)c3)c(=O)[nH]2)CC1`: “inactive”.
With `O=C1C[C@@H](c2ccc3ccccc3c2)N1S(=O)(=O)c1ccccc1[N+](=O)[O-]` the entry was “inactive”.
Turning to `COc1ccc(C(CCN(Cc2ccc(OC)c(OC)c2)C(=O)CCl)c2ccccc2)cc1` (centres undefined), the Potency is 14.1 µM (active).
Regarding `COc1ccc(OCCn2cc(C(=O)C3CCCCC3)c3ccccc32)cc1`, the Potency entry was “inactive”.
The same measure for `O=C(NCCCN1CCOCC1)c1ccc2c(c1)N(Cc1cccc(F)c1)C(=O)c1ccccc1S2`: 11.2 µM (active).
With `CS/C(=C\C(=O)c1ccco1)Nc1ccccc1Cl`, the Potency entry is “inactive”.
`Cc1nnc(C)n1-c1ccc(C(=O)Nc2cccc(Br)c2)cc1`: the Potency result is “inactive”.
The same measure for `CN(C)CCNC(=O)c1ccc(Cl)c2cc3ccccc3nc12`: 3.55 µM (active); for `Cc1ccc(CNC(=O)CSc2c3c(nc4cc(Cl)ccc24)CCCC3)cc1`: “inactive”.
The same measure for `O=C(O)c1ccc(Nc2nc(-c3ccccc3)c3cc(Br)ccc3n2)cc1`: “inactive”; for `COc1ccc(C(=O)NCc2ccc(C)cc2)cc1S(=O)(=O)N1CCCC1`: “inactive”.
With `Cc1ccc(Nc2ccccc2N)cc1` the entry was “inactive”; with `S=C(NCC1COc2ccccc2O1)Nc1ccc(Br)cc1` (centres undefined), 22.4 µM (active); with `CC[C@@H](C)[C@@H]1CN([C@@H](C)CN2CCC[C@H]2CN2C(N)=NC[C@H]2C(C)C)C(=N)N1CCc1ccc(Cl)c(Cl)c1`, “inactive”.
For `CCCCC(CCCC)c1ccc(C=Nc2ccc(/C=C/c3ccnc4ccccc34)cc2)cc1`, the Potency result is “inactive”.
With `COc1ccc(-c2nc3sc(CCNC(=O)C(C)(C)C)c(C)n3n2)cc1` the entry was “inactive”; with `Cc1ccc(C(=O)Nc2ccc(OCc3cc(=O)n4c(C)csc4n3)cc2)cc1`, “inactive”; with `CS(=O)c1ccc(/C=C2\C=Cc3ccccc32)cc1` (centres undefined), “inactive”.
With `Cc1cc([N+](=O)[O-])ccc1NCc1cccc([N+](=O)[O-])c1` the figure was 10 µM (active); with `CC(C)CCNC(=O)CSc1nc2ccccc2nc1Cc1ccc(Cl)cc1`, “inactive”; with `Cc1nn(CC(=O)NCCc2ccccc2)c(=O)c2c1sc1ccccc12`, “inactive”.
The same measure for `COc1ccc(C(C)(NC(C)=O)c2nc(-c3ccc(S(C)(=O)=O)cc3)cs2)cc1` (centres undefined): “inactive”.
`COc1ccc(-c2nc(C)c(CCNC(=O)c3ccc(C(F)(F)F)cc3)s2)cc1OC`: the Potency entry is “inactive”.
The same measure for `CC1=NNC(=O)C1CCC(=O)N/N=C(\C)c1ccc(Cl)cc1` (centres undefined): “inactive”; for `COc1ccccc1NC(=O)CC(NCCN(C)C)C(=O)O` (centres undefined): “inactive”; for `O=C(CSc1c2c(nc3ccc(Cl)cc13)CCCC2)NCc1ccco1`: “inactive”.
With `CN(C)c1ccc(/C=C2\C=Cc3ccccc32)cc1Br` the entry was “inactive”; with `COc1c(O)ccc2c1CN1CCc3cc4c(cc3C1C2)OCO4` (centres undefined), 14.1 µM (active); with `COc1ccc(Cl)cc1NC(=O)c1sc2nc3c(cc2c1N)CN(C)CC3`, “inactive”.
The same measure for `COc1cn(CC(=O)Nc2cccc(C)c2C)c(CN2CCCCC2)cc1=O`: “inactive”.
Turning to `O=c1[nH]c2cc(Br)ccc2n2cccc12`, the Potency result is “inactive”.
For `O=C(CSc1nc2nccnc2c(=O)n1CCc1c[nH]c2ccccc12)Nc1ccccc1F`, the Potency entry is “inactive”.
The same measure for `C[C@@H](CN1CCC[C@H]1CN1C(N)=NC[C@@H]1Cc1ccccc1)N1C[C@@H](Cc2ccccc2)N(CCCC2CCCC2)C1=N`: “inactive”; for `CSc1nc(=O)c2c(n1C)NC(=O)CC2c1ccccc1OC(C)C` (centres undefined): “inactive”.
With `Cc1ccccc1S(=O)(=O)NC(=O)C1(C)CCN1C(=O)Cc1ccc(Cl)cc1Cl` (centres undefined) the entry was “inactive”; with `Oc1c(C(c2ccccn2)N2CCOCC2)ccc2cccnc12` (centres undefined), 3.98 µM (active); with `COc1ccc(-c2cc(NC=O)c3ncc(-c4ccccc4)n3c2)cc1OC`, “inactive”.
`COc1ccc(C2NC(=O)N(C)C3=C2C(=O)N(c2ccc(C(=O)O)cc2)C3)cc1` (centres undefined): the Potency entry was “inactive”.
With `O=C(Nc1ccccc1Cl)N1CCC(CN2CCCC2)CC1` the entry was “inactive”; with `CCOc1cc(C2c3c(-c4ccc(Br)cc4)n[nH]c3C(=O)N2c2ccc(Cl)cc2)ccc1O` (centres undefined), 4.47 µM (active).
For `NC(=O)Nc1ccc(/C=C/c2ccnc3ccccc23)cc1`, the Potency result was “inactive”.
Take `Cc1ccc(C(=O)N/C(=C\c2cccs2)C(=O)NCCc2ccccn2)cc1C`: the Potency result is “inactive”.
With `CCOc1cccc2sc(N3CCN(C(=O)C4CC4)CC3)nc12` the entry was “inactive”.
With `CCc1ccc(-n2nc(C)c3c(C)cc(=O)n(CC(=O)Nc4ccc(F)cc4C)c32)cc1` the entry was “inactive”.
With `Clc1cccc(N=C2NN=C(c3ccc4c(c3)OCCO4)CS2)c1` the figure was 10 µM (active); with `COc1ccc(-c2c(-c3ccc(OC)cc3O)nc(C)nc2C(F)(F)F)cc1`, “inactive”.
Regarding `COc1cc(OC)c(NC(=O)Cc2ccc(-n3c(C)nc4cccnc43)cc2)cc1Cl`, the Potency result was “inactive”.
With `CN(C)c1nc(=Nc2cccc(Cl)c2)ss1` the figure was 0.282 µM (active).
The same measure for `NC1=NC[C@@H](Cc2ccc(O)cc2)N1CC1CCCCC1`: “inactive”; for `COc1ccc(NC(=O)N(C)C[C@H]2Oc3ccc(NC(=O)C4CC4)cc3C(=O)N([C@H](C)CO)C[C@@H]2C)cc1`: “inactive”; for `CCOc1c(Nc2cccc(Cl)c2)c(=O)c1=O`: “inactive”.
With `COc1ccc(CNS(=O)(=O)c2ccc(-c3cnc(C4CC4)o3)cc2)cc1` the entry was “inactive”; with `CC(=O)c1ccc(NS(=O)(=O)c2ccc(-c3cc(C)no3)s2)cc1`, “inactive”.
With `CCNC(=S)N1CCN(c2ncccn2)CC1`, the Potency entry was “inactive”.
The same measure for `COc1ccc(CCNC(=O)c2ccc(CSCc3ccc(C)cc3)o2)cc1OC`: “inactive”; for `CC1(C(=O)Nc2cccc3c2CCCC3)CCN1C(=O)C1(c2ccccc2)CC1` (centres undefined): “inactive”.
The same measure for `Cc1ccc(-c2nnc3ccc(SCC(N)=O)nn23)cc1`: “inactive”; for `CCCCS(=O)(=O)c1oc(-c2cccs2)nc1S(=O)(=O)c1ccccc1`: 3.16 µM (active).
The same measure for `Cc1ccc(S(=O)(=O)/N=C(\N)c2ccc(F)cc2)cc1`: “inactive”; for `O=C1NC[C@H](Cc2ccc(O)cc2)N(C[C@H]2CCCN2C[C@H](Cc2ccccc2)N2C[C@H](Cc3ccccc3)N(CCc3ccccc3)C(=O)C2=O)C1=O`: “inactive”.
Take `COc1ccc(-c2nc(CN3CCC(C(=O)NCc4ccccc4)CC3)c(C)o2)cc1OC`: the Potency result was “inactive”.
The same measure for `CCOc1ccc2nc(N(CCCN(C)C)C(=O)c3ccc(C(=O)c4ccccc4)cc3)sc2c1`: 22.4 µM (active); for `Cc1cccc(CC(=O)Nc2cccc(-c3cn4cccnc4n3)c2)c1`: “inactive”; for `Cc1ccc(OCCOc2cccc(/C=N/NC(N)=O)c2)cc1`: “inactive”.
The same measure for `COc1ccc(S(=O)(=O)c2c(Nc3ccc(C)cc3)sc(C(=O)c3ccc(C)cc3)c2N)cc1`: “inactive”.
With `COc1ccc(CCNc2ncnc3onc(-c4ccc(Cl)cc4)c23)c(OC)c1` the entry was “inactive”; with `COc1ccccc1NC(=O)c1cc(S(=O)(=O)NCCc2ccccc2)ccc1F`, “inactive”; with `COc1ccc2nc(N3CCN(C(=O)c4ccc([N+](=O)[O-])o4)CC3)sc2c1`, 10 µM (active).
For the compound `COc1ccc(-n2c(SC)nc3sc4c(c3c2=O)CCN(C(C)=O)C4)cc1`, the Potency entry was “inactive”.
The same measure for `COc1ccccc1-n1nnnc1S(=O)(=O)Cc1ccc(Cl)cc1`: 7.08 µM (active).
The same measure for `CN(C)c1ccc(/C=N\Nc2ccc([N+](=O)[O-])cc2[N+](=O)[O-])cc1Cl`: “inactive”.
The same measure for `O=C(Nc1cccc(NC(=O)c2ccccc2[N+](=O)[O-])c1)c1ccccc1Cl`: “inactive”; for `CC(=O)c1ccc(NC(=O)CSc2nnc(NC(=O)Nc3ccccc3)s2)cc1`: “inactive”; for `O=[N+]([O-])c1ccccc1S(=O)(=O)Nc1cccc2cccnc12`: 1.26 µM (active) and 6.31 µM (active).
As for `COc1ccc(-c2nc(CN3CCC(C(=O)NCCN(CC(C)C)CC(C)C)CC3)c(C)o2)cc1OC`, the Potency entry was “inactive”.
The same measure for `O=C(COC(=O)c1ccc([N+](=O)[O-])o1)NC12CC3CC(CC(C3)C1)C2`: “inactive”; for `CC(=O)/C(=N\Nc1ccc(Cl)cc1Cl)Sc1cccc2cccnc12`: 2.82 µM (active); for `Cc1ccc2sc(N(Cc3cccnc3)C(=O)C3COc4ccccc4O3)nc2c1C` (centres undefined): “inactive”.
The same measure for `COc1cc(NC(=O)c2noc3c2CSc2ccccc2-3)cc(OC)c1OC`: “inactive”.
`Cc1ccc(C)n1NC(=O)c1ccc([N+](=O)[O-])cc1`: the Potency result was “inactive”.
The same measure for `CCCN(CCC)S(=O)(=O)c1ccc(C(=O)Nc2sc3c(c2C(=O)OC)CCN(CC)C3)cc1`: “inactive”.
`N=C1C(c2nc3ccccc3[nH]2)=C(O)CN1NC(=O)c1c[nH]c2ccccc12`: the Potency entry was “inactive”.
The same measure for `Cc1ccc([N+](=O)[O-])cc1S(=O)(=O)N1CCCN(C)CC1`: “inactive”; for `Cc1ccc(S(=O)(=O)N2CCN(c3nc(-n4cnc5ccccc54)nc4ccccc34)CC2)cc1`: “inactive”.
The same measure for `Cc1ccc(Cn2cc(CCC(=O)NCc3ccc(OC(C)C)cc3)c3ccccc32)cc1`: “inactive”; for `CCCN(CCC)CCCNC(=O)Cn1cc2c(n1)-c1c(oc(C(=O)N3CCCC3)c1C)CC2`: “inactive”; for `N=C1C(c2nc3ccccc3s2)=C(O)CN1NC(=O)c1ccc([N+](=O)[O-])cc1`: 7.08 µM (active).
The same measure for `Cc1cc(C)c(/C=C/c2onc(C)c2S(=O)(=O)N2CCC(C(=O)Nc3ccc(Cl)cc3C)CC2)c(C)c1`: “inactive”.
For the compound `Cc1ccc2nc(CNC(=O)c3ccccc3)[nH]c2c1`, the Potency entry is “inactive”.
Turning to `O=C(Cn1c(NCCO)nc2ccccc21)c1ccc(Cl)cc1Cl`, the Potency result is “inactive”.
In the case of `O=C(COc1ccccc1C(=O)Nc1ccccc1)Nc1cccc(F)c1`, the Potency result is “inactive”.
The same measure for `Cc1ccc(C(=O)Nc2ccccc2F)cc1S(=O)(=O)N1CCOCC1`: “inactive”.
The same measure for `COc1cc(SC#N)ccc1N=Cc1c(C)[nH]n(-c2ccc(C)cc2)c1=O`: 10 µM (active); for `Cc1nc(/N=C(\N)NC(=O)NC2CCCCC2)nc2ccccc12`: 12.6 µM (active).
Take `CCc1ccc(OCCCn2c(CCCNC(=O)C3CCCCC3)nc3ccccc32)cc1`: the Potency entry is “inactive”.
The same measure for `Cc1ccc(C(=O)Nc2ccc(OCc3cc(=O)n4c5c(sc4n3)CCCC5)cc2)cc1`: “inactive”; for `Cc1ccc(C)c(S(=O)(=O)N2CCN(C(=O)Nc3ccccc3)CC2)c1`: “inactive”; for `COc1ccc(NC(=O)c2sc3nc[nH]c(=O)c3c2C)cc1`: “inactive”.
Take `CN(C)CCNC(=O)c1ccc(-c2cn3c(-c4ccc(Oc5ccccc5)cc4)cnc3cn2)cc1`: the Potency is 11.2 µM (active).
With `CCOc1ccc(N(CC)C(=O)c2noc3c2COc2ccc(C)cc2-3)cc1` the entry was “inactive”.
With `Cc1ccccc1C(=O)Nc1nnc(S(=O)(=O)N(C)c2ccc(Cl)cc2)s1` the figure was 8.91 µM (active).
The same measure for `Cc1ccccc1CNC(=O)c1ccc(NC(=O)N2CCCCc3ccccc32)cc1`: “inactive”; for `COc1ccc(-c2nc(Cn3c(=O)cc(C)c4c(C)nn(-c5ccccc5)c43)c(C)o2)cc1OC`: “inactive”; for `Cc1ccc(S(=O)(=O)c2nc(-c3cccs3)oc2NCc2cccnc2)cc1`: “inactive”.
As to `O=C(Cc1ccc(Cl)cc1)c1ccccc1`, the Potency result is “inactive”.
